From PubChem
MPTP inh = blocks calcium-induced mitochondrial swelling; isolated mouse mitochondria, Ca2+ swelling absorbance, 30 min; inhibition, % at 10 µM; 1.4% of 360,000 active; AID 602449;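 active means inhibition of 50% or more, scaled per plate between neutral and stimulator controls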
SKN-1 block = blocks SKN-1 activity in C. elegans; C. elegans VP596 Pgst-4::GFP/RFP ratio, acrylamide-induced, 24 h; 0.49% of 360,000 active; AID 624304; inhibition, % at 21.8 µM;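 active means interference check ratio from 0.5 to 1.5 plus GFP to RFP signal ratio inhibition reaching or exceeding a fixed threshold, cut at about 30% in these data, passing the limit was not always enough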
CFTR F508del cor = correctors of CFTR F508del function in bronchial epithelial cells. AID 720511. 0.36% of 350,000 active. activity (quench increase), % at 7.58 µM. CFBE cells, YFP halide quenching; stimulated with forskolin plus potentiator P3; % fluorescence drop versus neutral controls;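 active means mean added fluorescence quench of at least 8% versus neutral control, with both replicates also reaching 8%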;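 further: cells transiently co-express mutant CFTR-F508del with the halide-sensitive YFP; corrector assay measuring rescue of mutant channel to the surface after 24 h compound exposure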
NRP1-CendR mod = NRP-1/CendR interaction modulation | O14786 | FAM-RPARPAR peptide binding to NRP-1, fluorescence polarization | inhibition, % at 25 µM | 0.85% of 360,000 active;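 active means inhibition or corrected inhibition above about 18%, plus a signal ratio from 0.5 to 1.5, limit read from the data, passing the limit was not always enough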
ATG4B inhibitor = inhibitors of human ATG4B cysteine protease; 0.51% of 340,000 active; inhibition, % at 8.33 µM; Q9Y4P1; ATG4B cleavage of LC3-PLA2, NBD-HPC fluorescence, 1 h; AID 504462; in the data active means inhibition above about 40%
Target sequence (Q9Y4P1 whole entry, looked up): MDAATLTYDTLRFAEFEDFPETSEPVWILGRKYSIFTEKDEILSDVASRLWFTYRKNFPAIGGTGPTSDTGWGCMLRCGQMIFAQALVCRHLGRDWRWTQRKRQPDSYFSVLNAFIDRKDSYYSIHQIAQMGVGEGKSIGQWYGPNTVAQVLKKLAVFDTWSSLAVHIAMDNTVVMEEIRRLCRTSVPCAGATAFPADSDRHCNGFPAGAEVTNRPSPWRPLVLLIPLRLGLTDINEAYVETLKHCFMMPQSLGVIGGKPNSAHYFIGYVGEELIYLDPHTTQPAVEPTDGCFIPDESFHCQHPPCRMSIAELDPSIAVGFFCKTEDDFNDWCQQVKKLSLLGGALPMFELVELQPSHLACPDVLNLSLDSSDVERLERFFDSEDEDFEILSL
Rh123 counter = mitochondrial membrane potential, counter-screen; 78% of 5,000 active; AID 624504; shares compounds with MPTP inh; isolated mitochondria, Rhodamine 123 fluorescence; inhibition, % at 10 µM; in the data active means inhibition above about 22%
MPTP swell DR = MPTP inhibition, dose response swelling confirmation | shares compounds with MPTP inh | isolated mitochondria swelling, absorbance | IC50, µM | 58% of 780 active | AID 651561; in the data active means IC50 below about 20 µM
MPTP cs DR = active in counter-screen for permeability transition pore inhibitors. shares compounds with MPTP inh. isolated mitochondria counterscreen, fluorescence read-out. IC50, µM. 49% of 780 active. AID 651564; in the data active means IC50 below about 80 µM
Each line names hits and unclear results; the compound was inactive in the other large screens (follow-up assays come after a bar, where shown); ! = not active in a repeat. Sampled rows, rich in hits. Any-hit rate of the full collection: about 2.7%.

Cc1ccc(S(=O)(=O)NCCC(=O)Nc2ccc(Cl)c(Cl)c2)cc1	MPTP inh 90 (no result: CFTR F508del cor) | Rh123 counter 87
O=C(CSc1nc2ccccc2s1)NNC(=S)Nc1ccc(Br)cc1	MPTP inh 81.9 (no result: CFTR F508del cor) | Rh123 counter 83.0
COc1ccc(-c2cnc3c(c2)C(=O)N([C@H](C)CO)C[C@H](C)[C@@H](CN(C)C(=O)Cc2ccccn2)O3)cc1	none (no result: MPTP inh, SKN-1 block, NRP1-CendR mod, ATG4B inhibitor)
COc1ccc2c3c([nH]c2c1)[C@@H](CO)N(C(=O)C1CCCCC1)CC31CCN(S(C)(=O)=O)CC1	none (no result: MPTP inh, SKN-1 block, NRP1-CendR mod, ATG4B inhibitor)
CCOc1ccc(NC(=O)C2CCCN(S(=O)(=O)c3c(C)n[nH]c3C)C2)cc1 (stereo not given)	none
O=C(C1CCCC1)N1CC2(C1)[C@@H](c1ccccc1)[C@@H](CO)N2Cc1nccs1	none (no result: MPTP inh, SKN-1 block, NRP1-CendR mod, ATG4B inhibitor)
CCCCCCCCCCOC(=O)Cn1c(COc2ccccc2OC)[n+](C)c2ccccc21	MPTP inh 53 | Rh123 counter 95
CCN1C(=O)/C(=C2\SC(=S)N(c3c(C)n(C)n(-c4ccccc4)c3=O)C2=O)c2ccccc21	none (no result: CFTR F508del cor)
O=C(/C=C/c1ccco1)Oc1cc(Br)cc(/C=N/NC(=O)c2ccccc2O)c1	MPTP inh 66 | Rh123 counter 63
CNC[C@@H]1OCCCC[C@@H](C)Oc2ccc(N)cc2C(=O)N([C@H](C)CO)C[C@H]1C	none (no result: MPTP inh, SKN-1 block, NRP1-CendR mod, ATG4B inhibitor)
C[C@@H]1CN([C@@H](C)CO)C(=O)c2cc(-c3ccc(F)cc3)cnc2O[C@@H]1CN(C)C(=O)Cc1ccccn1	none (no result: MPTP inh, SKN-1 block, NRP1-CendR mod, ATG4B inhibitor)
Cc1ccc(NC(=O)CS(=O)CC(=O)N(CC(=O)NC2CCCC2)c2cccc(C)c2C)cc1 (stereo not given)	none (no result: CFTR F508del cor)
Cc1ccc(S(=O)(=O)N[C@H]2CC[C@@H](CC(=O)NC3CCCCC3)O[C@H]2CO)cc1	none (no result: MPTP inh, SKN-1 block, NRP1-CendR mod, ATG4B inhibitor)
Cc1ccc(C2CC2C(=O)NNC(=S)Nc2cccc(Cl)c2)cc1 (stereo not given)	MPTP inh 60.6 (no result: CFTR F508del cor) | Rh123 counter 70.4
COc1ccc2c3c(n(C)c2c1)[C@@H](CO)N(Cc1cccc(F)c1)CC31CCN(C)CC1	none (no result: MPTP inh, SKN-1 block, NRP1-CendR mod, ATG4B inhibitor)
Cc1noc(C)c1NC(=O)Nc1ccc2c(c1)CC(=O)N([C@@H](C)CO)C[C@H](C)[C@H](CN(C)Cc1ccccc1)O2	none (no result: MPTP inh, SKN-1 block, NRP1-CendR mod, ATG4B inhibitor)
O=C(Nc1ccc(Cl)c(Cl)c1)C1CC(=O)N(c2ccc(Br)cc2)C1 (stereo not given)	MPTP inh 63.0 (no result: CFTR F508del cor) | Rh123 counter 87.2
N#CNC(=Nc1cccc(F)c1)SCc1cccc(F)c1	MPTP inh 84.0 (no result: CFTR F508del cor) | Rh123 counter 73.8
COc1ccccc1S(=O)(=O)N[C@@H]1CC[C@H](CCn2cc(C3CC3)nn2)O[C@H]1CO	none (no result: MPTP inh, SKN-1 block, NRP1-CendR mod, ATG4B inhibitor)
O=[N+]([O-])c1ccc(N/N=C/c2ccccc2)c(F)c1	MPTP inh 83 (no result: CFTR F508del cor) | Rh123 counter 80
CC(C)C#Cc1cnc2c(c1)C(=O)N([C@H](C)CO)C[C@H](C)[C@@H](CN(C)Cc1ccccc1F)O2	none (no result: MPTP inh, SKN-1 block, NRP1-CendR mod, ATG4B inhibitor)
C[C@H](CO)N1C[C@H](C)[C@@H](CN(C)C(=O)Nc2ccccc2)OCCCC[C@H](C)Oc2ccc(NS(=O)(=O)c3ccc(F)cc3)cc2C1=O	none (no result: MPTP inh, SKN-1 block, NRP1-CendR mod, ATG4B inhibitor)
O=C(Nc1ccccc1)Nc1cc(Cl)cc(Cl)c1	MPTP inh 101 (no result: CFTR F508del cor) | Rh123 counter 100
CC(C(=O)Nc1ccccc1-c1ccccc1)N1CCN(C(=O)c2ccccc2)CC1 (stereo not given)	none
C[C@H](CO)N1C[C@H](C)[C@@H](CN(C)C(=O)CN(C)C)Oc2ncc(C#Cc3ccncc3)cc2C1=O	none (no result: MPTP inh, SKN-1 block, NRP1-CendR mod, ATG4B inhibitor)
C[C@H]1CN([C@@H](C)CO)C(=O)c2cc(NC(=O)Cn3cnnn3)ccc2O[C@H]1CN(C)C(=O)Nc1ccc(F)cc1	none (no result: MPTP inh, SKN-1 block, NRP1-CendR mod, ATG4B inhibitor)
CN(C)C(=O)c1ccc(-c2ccc([C@@H]3[C@@H](CO)N4CCCCN(C(=O)C5CC5)C[C@@H]34)cc2)cc1	none (no result: MPTP inh, SKN-1 block, NRP1-CendR mod, ATG4B inhibitor)
COCC(=O)N1CCCCN2[C@@H](CO)[C@H](c3ccc(C#Cc4cccnc4)cc3)[C@@H]2C1	none (no result: MPTP inh, SKN-1 block, NRP1-CendR mod, ATG4B inhibitor)
Cc1ccc(C(=O)N(CC(=O)Nc2ccc(Cl)c(Cl)c2)Cc2ccco2)cc1	MPTP inh 53.0 (no result: CFTR F508del cor) | Rh123 counter 70.7
CCCC(NCC(O)COc1ccc(-c2ccccc2)cc1)c1ccccc1 (stereo not given)	MPTP inh 55, SKN-1 block 58 | Rh123 counter inactive | MPTP swell DR 4 | MPTP cs DR 48
O=C(/C=C/c1ccc(Cl)c([N+](=O)[O-])c1)Nc1ccc(N2CCCC2)c(Cl)c1	MPTP inh 75.8 (no result: CFTR F508del cor) | Rh123 counter 40.2
CC(C)CCNC(=S)Nc1ccc([N+](=O)[O-])cc1	MPTP inh 98 (no result: CFTR F508del cor) | Rh123 counter 85
COc1cccc(S(=O)(=O)N(C)C[C@@H]2Oc3cc(C4=CCCC4)ccc3S(=O)(=O)N([C@@H](C)CO)C[C@@H]2C)c1	none (no result: MPTP inh, SKN-1 block, NRP1-CendR mod, ATG4B inhibitor)
CCCNC(=O)N1[C@H](C#N)[C@H](c2ccc(C#Cc3ccc(F)cc3)cc2)[C@H]1CO	none (no result: MPTP inh, SKN-1 block, NRP1-CendR mod, ATG4B inhibitor)
Nc1nccnc1C(=O)OCC(=O)C12CC3CC(CC(C3)C1)C2	none
CCCOc1cccc(-c2cc(C(=O)NNC(=S)NCC)c3ccccc3n2)c1	MPTP inh 50.2 (no result: CFTR F508del cor) | Rh123 counter 55.7
CC1CCCCN1S(=O)(=O)c1ccc2c(c1)CCN2C(=O)CCC(=O)O (stereo not given)	none (no result: CFTR F508del cor)
C[C@@H]1CN([C@H](C)CO)C(=O)c2cccc(NC(=O)C3CC3)c2O[C@H]1CN(C)C(=O)Nc1ccccc1	none (no result: MPTP inh, SKN-1 block, NRP1-CendR mod, ATG4B inhibitor)
O=C(NCCN1CCN(Cc2ccccc2)CC1)Nc1cc(Cl)cc(Cl)c1	MPTP inh 85 | Rh123 counter 96
Cc1cccc(N(CC(=O)NC(C)(C)C)C(=O)CCC(=O)Nc2nccs2)c1	none
O=C(Nc1ccc([N+](=O)[O-])cc1)C1CC1(c1ccccc1)c1ccccc1 (stereo not given)	MPTP inh 92.1 (no result: CFTR F508del cor) | Rh123 counter 86.7
S=C(NCCc1ccccc1)Nc1ccc(Br)cc1	MPTP inh 98 (no result: CFTR F508del cor) | Rh123 counter 92
S=C(NCCc1ccccc1)Nc1ccc(Cl)cc1Cl	MPTP inh 82 (no result: CFTR F508del cor) | Rh123 counter 102
COc1ccccc1NS(=O)(=O)c1cc(NC(=O)c2ccc(Cl)nc2)ccc1Cl	MPTP inh 56 (no result: CFTR F508del cor) | Rh123 counter 72
Cc1cc(C(=O)Nn2c(-c3ccc(Br)cc3)nc3ccccc3c2=O)ccc1[N+](=O)[O-]	MPTP inh 67 (no result: CFTR F508del cor) | Rh123 counter 87
O=c1cc(-c2ccccc2)[nH]n1-c1ccc([N+](=O)[O-])cc1	MPTP inh 100 | Rh123 counter 77
C[C@@H]1CN([C@H](C)CO)C(=O)c2ccccc2-c2ccccc2CO[C@H]1CN(C)C(=O)Nc1cccc(F)c1	none (no result: MPTP inh, SKN-1 block, NRP1-CendR mod, ATG4B inhibitor)
O=C(NCc1ccccn1)Nc1ccc(Cl)c(Cl)c1	MPTP inh 51 (no result: CFTR F508del cor) | Rh123 counter 85
